Assay outcomes as filed in PubChem.
TcdB inh: inhibitors of Clostridioides difficile toxin B glycohydrolase; 350,000 compounds, 0.24% hits; TcdB glycohydrolase enzymatic assay, plate reader; AID 652162; inhibition, % at 9.99 µM; P18177; in the data active = inhibition above about 10%
Target sequence (P18177 whole entry, looked up): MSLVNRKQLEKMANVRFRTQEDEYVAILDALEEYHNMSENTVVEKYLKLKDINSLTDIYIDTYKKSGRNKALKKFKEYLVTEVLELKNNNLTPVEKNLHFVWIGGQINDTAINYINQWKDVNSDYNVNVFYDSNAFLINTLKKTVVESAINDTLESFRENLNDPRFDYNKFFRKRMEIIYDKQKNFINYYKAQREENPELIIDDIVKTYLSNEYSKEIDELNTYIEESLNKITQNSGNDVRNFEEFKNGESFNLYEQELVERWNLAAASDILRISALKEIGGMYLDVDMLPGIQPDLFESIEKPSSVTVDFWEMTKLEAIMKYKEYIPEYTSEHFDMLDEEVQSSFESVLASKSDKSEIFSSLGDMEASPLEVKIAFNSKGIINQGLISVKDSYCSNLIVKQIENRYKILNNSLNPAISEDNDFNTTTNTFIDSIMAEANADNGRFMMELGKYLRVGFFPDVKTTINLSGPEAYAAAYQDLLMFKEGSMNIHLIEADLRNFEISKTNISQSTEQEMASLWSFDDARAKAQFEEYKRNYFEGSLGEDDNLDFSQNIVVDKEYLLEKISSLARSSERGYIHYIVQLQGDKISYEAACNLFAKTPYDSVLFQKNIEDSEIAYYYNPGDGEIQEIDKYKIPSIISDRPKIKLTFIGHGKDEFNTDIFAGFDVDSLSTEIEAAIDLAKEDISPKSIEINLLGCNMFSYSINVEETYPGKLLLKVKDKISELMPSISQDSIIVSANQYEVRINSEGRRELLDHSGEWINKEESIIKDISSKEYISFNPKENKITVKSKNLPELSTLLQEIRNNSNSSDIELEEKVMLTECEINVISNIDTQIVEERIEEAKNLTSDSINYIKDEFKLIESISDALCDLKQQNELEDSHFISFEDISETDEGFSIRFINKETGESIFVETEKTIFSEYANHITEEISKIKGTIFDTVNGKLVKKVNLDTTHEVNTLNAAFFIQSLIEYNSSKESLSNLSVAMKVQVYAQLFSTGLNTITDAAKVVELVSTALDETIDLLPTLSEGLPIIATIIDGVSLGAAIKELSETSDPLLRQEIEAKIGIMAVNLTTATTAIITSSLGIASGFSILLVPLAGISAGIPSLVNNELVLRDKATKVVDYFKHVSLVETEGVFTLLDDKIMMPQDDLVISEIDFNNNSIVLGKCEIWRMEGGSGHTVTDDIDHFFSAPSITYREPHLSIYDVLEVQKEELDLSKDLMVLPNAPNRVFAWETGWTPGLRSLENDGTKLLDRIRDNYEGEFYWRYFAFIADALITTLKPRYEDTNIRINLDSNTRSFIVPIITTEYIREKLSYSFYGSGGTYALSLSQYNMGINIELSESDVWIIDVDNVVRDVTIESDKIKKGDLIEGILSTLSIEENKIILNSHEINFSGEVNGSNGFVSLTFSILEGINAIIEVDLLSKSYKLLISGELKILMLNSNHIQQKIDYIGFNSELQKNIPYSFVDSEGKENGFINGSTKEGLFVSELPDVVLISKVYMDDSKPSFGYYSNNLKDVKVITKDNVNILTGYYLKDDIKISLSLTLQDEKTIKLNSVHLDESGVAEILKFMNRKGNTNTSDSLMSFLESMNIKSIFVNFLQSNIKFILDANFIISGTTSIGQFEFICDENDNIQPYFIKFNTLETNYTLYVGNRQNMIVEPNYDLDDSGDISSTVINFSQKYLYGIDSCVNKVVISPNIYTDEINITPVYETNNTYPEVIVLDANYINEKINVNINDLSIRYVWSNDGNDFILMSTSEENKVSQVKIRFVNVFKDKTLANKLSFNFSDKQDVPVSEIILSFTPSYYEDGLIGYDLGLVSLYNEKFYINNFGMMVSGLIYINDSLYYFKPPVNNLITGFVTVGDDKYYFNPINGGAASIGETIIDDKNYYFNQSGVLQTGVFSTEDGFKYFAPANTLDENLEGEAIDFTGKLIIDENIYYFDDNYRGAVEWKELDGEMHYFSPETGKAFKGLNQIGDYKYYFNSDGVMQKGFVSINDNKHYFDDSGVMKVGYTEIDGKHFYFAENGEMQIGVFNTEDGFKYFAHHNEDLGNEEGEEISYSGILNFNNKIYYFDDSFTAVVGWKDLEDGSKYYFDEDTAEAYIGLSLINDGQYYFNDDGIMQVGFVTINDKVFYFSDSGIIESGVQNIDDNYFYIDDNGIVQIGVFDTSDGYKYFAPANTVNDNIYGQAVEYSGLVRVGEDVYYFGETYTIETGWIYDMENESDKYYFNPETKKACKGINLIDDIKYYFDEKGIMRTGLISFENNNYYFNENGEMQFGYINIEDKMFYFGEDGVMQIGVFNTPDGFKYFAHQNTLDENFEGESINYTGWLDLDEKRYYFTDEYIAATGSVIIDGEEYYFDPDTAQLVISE
VHR inh abs: DUSP3 (human) phosphatase inhibition; recombinant VHR phosphatase, pNPP absorbance; inhibition, % at 13.3 µM; 290,000 compounds, 0.52% hits; in the data active = inhibition above about 50%
Mtb BioA inh: inhibitors of Mycobacterium tuberculosis BioA enzyme. purified M. tuberculosis BioA enzyme, plate reader. inhibition, % at 9.99 µM. 360,000 compounds, 0.096% hits. AID 602481; in the data active = inhibition above about 40%
Yp Topo-I inh: inhibitors of Yersinia pestis topoisomerase I | Y. pestis Topo-I cleavage product accumulation, plate reader | activity, % at 10 µM | 360,000 compounds, 0.064% hits | AID 504884; in the data active = activity above about 50%, passing the limit was not always enough
BH1578 lux ind: induces V. cholerae light production without autoinducers. V. cholerae BH1578 lux reporter, luminescence, 6 h. activation, % at 18.7 µM. 350,000 compounds, 0.16% hits; in the data active = activation mostly above about 9.7%, no sharp cut-off
Of the large screens only hits and unclear results are named; the others gave an inactive call. Compounds with a hit are over-represented: about 0.73% of the library has one in this group of screens.

Cc1ccc(-n2nnnc2SC(C)C(N)=O)c(C)c1 (stereo not drawn)	BH1578 lux ind 17 (no result: TcdB inh)
COc1ccccc1N1CCN(S(=O)(=O)c2cn(C)c(=O)n(C)c2=O)CC1	none
COc1ccc(/C=C(\NC(=O)c2cccs2)C(=O)NN)cc1OC	VHR inh abs 52
Cc1ccc(SCC(=O)NCCC2=CCCCC2)cc1	Yp Topo-I inh 51 (no result: TcdB inh)
CC(COc1ccccc1)N1CCC(CO)(Cc2ccccc2)CC1 (stereo not drawn)	VHR inh abs 57.8 (no result: Mtb BioA inh)
Cc1ccc(CSc2nnc(-c3ccncc3)n2C)cc1	none (no result: TcdB inh, Mtb BioA inh)
C[C@H]1CCCCO[C@H](CN(C)Cc2ccc3c(c2)OCO3)[C@@H](C)CN([C@@H](C)CO)C(=O)c2cc(NC(=O)C3CCCCC3)ccc2O1	none (no result: VHR inh abs, Yp Topo-I inh, BH1578 lux ind)
COCCCNC(=O)C1CCCN(S(=O)(=O)c2cccc3nsnc23)C1 (stereo not drawn)	VHR inh abs 53
Cc1ccc(OCCOCCN2CCCC2)c(Br)c1	VHR inh abs 59
COc1ccc(/C=C2/C(=O)ON=C2c2ccccc2)cc1OC	none (no result: TcdB inh)
CCc1ccccc1NC1=NCC(=O)N1Cc1ccc(OC)cc1	none (no result: TcdB inh)
CC(=O)Nc1ccc(S(=O)(=O)Nc2nc3ccccc3nc2-n2ccc(=NC(=O)c3ccc(F)cc3)cc2)cc1	TcdB inh 16
CCCC(=O)N1CC2(CN(Cc3nccs3)C2)c2c([nH]c3cc(OC)ccc23)[C@@H]1CO	none (no result: VHR inh abs, Mtb BioA inh, Yp Topo-I inh, BH1578 lux ind)
CC1CCN(S(=O)(=O)c2ccc3c(c2)N(CC(=O)NCCCN2CC(C)CC(C)C2)C(=O)CS3)CC1 (stereo not drawn)	VHR inh abs 56
Cc1cc(=O)oc(C)c1C(=O)NCC(C)C	none
O=C(NC(NCc1ccccc1)C(Cl)(Cl)Cl)c1cccnc1 (stereo not drawn)	none (no result: TcdB inh)
COc1cccc(-c2ccc3n(c2=O)C[C@@H]2[C@@H](CO)[C@H](C(=O)N(C)C)N(C(=O)C4CC4)[C@H]32)c1	none (no result: VHR inh abs, Yp Topo-I inh, BH1578 lux ind)
COc1ccc(/C=N/N=C2/NC(=O)C(CC(=O)NC(N)=O)S2)cc1 (stereo not drawn)	TcdB inh 11
O=C(C[C@H]1CC[C@@H](NC(=O)C2CC2)[C@@H](CO)O1)NC1CCC1	none (no result: VHR inh abs, Yp Topo-I inh, BH1578 lux ind)
O=C(O)c1ccc(/C=N/NC(=S)NCCN2CCOCC2)cc1	TcdB inh 11
CCN(CC)c1ccc(NC(=O)CN(C)Cc2cccs2)cc1	VHR inh abs 53.3
CC(Nc1ccc(S(=O)(=O)N2CCN(C)CC2)cc1[N+](=O)[O-])c1ccccc1 (stereo not drawn)	none (no result: VHR inh abs)
O=C(C[C@H]1C=C[C@H](NC(=O)C2CC2)[C@@H](CO)O1)NCc1ccncc1	none (no result: VHR inh abs, Yp Topo-I inh, BH1578 lux ind)
COc1ccc(C(C(=O)NCC2CCCO2)N(C(=O)CNC(=O)c2ccco2)c2cc(C)ccc2C)cc1OC (stereo not drawn)	VHR inh abs 53
CCOC(=O)C1=C(N)n2c(s/c(=C\c3cccnc3)c2=O)=C(C(=O)OC)C1c1cccnc1 (stereo not drawn)	none (no result: TcdB inh, VHR inh abs)
CC(=O)C1=C(C)Nc2ncnn2C1c1ccc(O)cc1 (stereo not drawn)	VHR inh abs 58
O=C(NC1CCCC1)N[C@H]1CC[C@@H](CC(=O)N2CCOCC2)O[C@@H]1CO	none (no result: VHR inh abs, Yp Topo-I inh, BH1578 lux ind)
Cc1cc(Br)ccc1OCCOCCN1CCCC1	none
COc1ccc(CN(C)C[C@H]2OCCCC[C@@H](C)Oc3ccc(NC(=O)NC4CCCCC4)cc3C(=O)N([C@H](C)CO)C[C@H]2C)cc1	none (no result: VHR inh abs, Yp Topo-I inh, BH1578 lux ind)
COc1ccc(C=C2SC(=S)NC2=O)c(OC)c1OC	none (no result: VHR inh abs, Mtb BioA inh)
COc1ccccc1C=C1SC(=S)NC1=O	TcdB inh 10.6 (no result: VHR inh abs, Mtb BioA inh)
CC1=NCCc2c1[nH]c1cc(O)ccc21	TcdB inh 42.2 (no result: VHR inh abs)
CCc1ccccc1NC1=NCC(=O)N1C1CCCC1	VHR inh abs 53 (no result: Mtb BioA inh)
O=C1c2oc3ccccc3c(=O)c2C(c2cccs2)N1CCCN1CCOCC1 (stereo not drawn)	none (no result: TcdB inh)
COc1cccc(C(=O)Nc2ccc3c(c2)C(=O)N(C)[C@@H]2CC[C@@H](CC(=O)NCC(F)(F)F)O[C@@H]2CO3)c1	none (no result: TcdB inh, VHR inh abs, Yp Topo-I inh, BH1578 lux ind)
COc1ccc(CNC(=O)c2cc3cccc(OC)c3oc2=N)cc1	VHR inh abs 53.5
C[C@H](CO)N1C[C@H](C)[C@@H](CN(C)Cc2ccc(-c3ccccc3)cc2)Oc2c(NC(=O)C3CC3)cccc2C1=O	none (no result: VHR inh abs, Yp Topo-I inh, BH1578 lux ind)
O=C(CSc1nnc(COc2ccc(Cl)cc2)o1)N1CCCC1	none
CCN(CC)CC(=O)NCC1(c2ccccc2)CCCC1	none (no result: Mtb BioA inh)
Cc1cccc(NC(=O)Cn2c(=O)n(Cc3ccco3)c(=N)c3c4c(sc32)COC(C)(C)C4)c1	VHR inh abs 52 (no result: TcdB inh)
CCCCCn1c(=O)c(C(=O)NCCc2ccccc2)c(O)c2ccccc21	none
COc1cccc(S(=O)(=O)N[C@@H]2CC[C@@H](CC(=O)NCc3ccccc3)O[C@@H]2CO)c1	none (no result: VHR inh abs, Yp Topo-I inh, BH1578 lux ind)
Cc1ccc(-n2c(O)c(/C=C/C=Nc3ccccc3)c(=O)[nH]c2=O)cc1	none (no result: Mtb BioA inh)
CCOC(=O)c1c(NC(C)=O)sc2c(OCCN(CC)CC)c(Br)ccc12	none (no result: Mtb BioA inh)
Cc1noc(C)c1S(=O)(=O)Nc1cccc2c1O[C@H](CN(C)S(=O)(=O)c1ccccc1)[C@H](C)CN([C@@H](C)CO)C2=O	none (no result: VHR inh abs, Yp Topo-I inh, BH1578 lux ind)
O=C(C1CCC1)N1CCc2cc(S(=O)(=O)N3CCN(c4ccccn4)CC3)ccc21	Yp Topo-I inh 55 (no result: TcdB inh)
Cc1ccc(CSc2nc3c(c(SCC(=O)O)n2)CCCC3)cc1	none (no result: TcdB inh)
Cc1cc(=O)oc(C)c1C(=O)NCC(C)NC(=O)c1c(C)cc(=O)oc1C (stereo not drawn)	VHR inh abs 54.3 (no result: TcdB inh)
CCCN1C[C@@H](C)[C@H](OC)CN(C)C(=O)c2ccc(NC(=O)Nc3c(C)noc3C)cc2OC[C@H]1C	none (no result: TcdB inh, VHR inh abs, Yp Topo-I inh, BH1578 lux ind)
CCOC(=O)/C=c1/s/c(=C/c2ccc3cc(OC)ccc3c2)c(=O)n1CC(=O)NCC1CCCO1 (stereo not drawn)	TcdB inh 11.8 (no result: VHR inh abs, Mtb BioA inh)
CCOc1ccc(NC(=O)c2ccc(CC)s2)c([N+](=O)[O-])c1	TcdB inh 10
CSc1ccccc1OCc1cc(C(=O)N2CCN(Cc3nccn3C)CC2)no1	none
Cc1cc2nc(C)n(CCCN)c2cc1C	VHR inh abs 51.0 (no result: TcdB inh)
O=C(NCc1nnc2c(C(F)(F)F)cc(Cl)cn12)c1ccc(Br)o1	none (no result: Mtb BioA inh)
CCCCNC(=O)CC1S/C(=N/N=C/c2ccc(OC)cc2)NC1=O (stereo not drawn)	none (no result: Mtb BioA inh)
O=C(NCc1cccnc1)c1cc(C2CCCCN2S(=O)(=O)c2cccc3cccnc23)on1 (stereo not drawn)	TcdB inh 10.1 (no result: VHR inh abs)
COc1cccc(C(CNc2ccc(S(=O)(=O)N3CCN(C)CC3)cc2[N+](=O)[O-])N(C)C)c1 (stereo not drawn)	TcdB inh 17.4 (no result: VHR inh abs)
Cc1c(N(C)S(=O)(=O)c2cc(C(=O)N3CCCC3)ccc2Cl)c(=O)n(-c2ccccc2)n1C	VHR inh abs 53.3
c1ccc2[nH]c(-c3ccc4c(c3)OCO4)nc2c1	TcdB inh 11 (no result: VHR inh abs)
